Assay results as given in PubChem BioAssay AID686979 (National Center for Advancing Translational Sciences (NCATS), 2013).
Among all 420,000 compounds or so, about 50,000 (12%) were called active. Where a call stands in place of a potency, no number is given. Inconclusive results (about 26%) are left out. This is one part of a sample in which actives are shown more often than they occur. Values without a mark were called inactive. Calls follow the shape of the dose curve; as a rule, active = well fitted inhibition curve with a large enough effect; inconclusive = small, poorly fitted or top-dose-only effect; inactive = flat fitted curve, though single readings scatter.

experiment: qHTS for Inhibitors of human tyrosyl-DNA phosphodiesterase 1 (TDP1): qHTS in cells in presence of CPT; settings: chicken DT40 Tdp1-/-;hTDP1 cells + 20 nM CPT, ATP luminescence, 48 h; series mostly up to 46.2 µM; also: nearly all actives have a fitted effect of over 55% in size
Procedure, shortened: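 Cell growth measured by CellTiter-Glo luminescence after a minimum 48 h, 37 C compound exposure with 20 nM CPT in Tdp1-knockout DT40 cells stably expressing hTDP1, seeded 400/well; qHTS titration format.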
Potency is read from the fitted curve at half-maximal effect.

SMILES	Potency	activity change, negative = growth inhibition
Cc1ccccc1CNC(=O)C(=O)NCC(c1cccs1)S(=O)(=O)c1cccs1 (stereo unspecified)	13 µM (active)	–
FC(F)(F)Oc1ccccc1C(c1nnnn1C1CCCCC1)N1CCN(C/C=C/c2ccccc2)CC1 (stereo unspecified)	18.4 µM (active)	–
O=S1(=O)CCN(C2CCCCCCCCCCC2)CC1	20.6 µM (active)	–
Cc1ccc(C)n1NC(=O)c1ccc([N+](=O)[O-])cc1	inactive	–
CN(Cc1ccccc1)C(=O)COc1ccccc1	inactive	–
Cc1ccc(S(=O)(=O)Nc2nc3ccccc3s2)cc1[N+](=O)[O-]	inactive	–
Cc1onc(-c2ccccc2)c1-c1nnc(COC(=O)c2ccc(N(C)C)cc2)o1	20.6 µM (active)	–
Cc1cnc(C(=O)Oc2cccc(Cl)c2Cl)cn1	inactive	–
CC(=O)Nc1ccc(NC(=O)c2ccc3c(c2)C(=O)N(c2ccccc2C)C3=O)cc1	inactive	–
O=C(c1cc2cc(Br)cc(Br)c2oc1=O)N1CCOCC1	inactive	–
Cc1ccccc1NC(=O)N1CCCC1C(=O)NCc1ccccc1 (stereo unspecified)	inactive	–
CC(C)CCn1c(CN(C)Cc2ccccc2)nc2c1c(=O)n(C)c(=O)n2C	6.51 µM (active)	–
CCCC(=O)NC(C)C(c1cccs1)N1CCN(c2ccccc2)CC1 (stereo unspecified)	inactive	–
C=C(C)Cn1c(N2CCCC2)nc2c1c(=O)[nH]c(=O)n2C	inactive	–
CCOC(=O)CC1(NC(=O)c2cc(COc3cncc(Cl)c3)on2)CCCCC1	23.1 µM (active)	–
CCn1c(-c2cccnc2Cl)nc2cc(C)c(C)cc21	inactive	–
CC(=O)N1CCN(CC(=O)Nc2ccc(C)c(F)c2)CC1	inactive	–
COc1cc(C2NC(=O)NC(c3ccccc3)=C2C(C)=O)c(Br)cc1OCC(N)=O (stereo unspecified)	inactive	–
O=C(CCNC(=O)c1ccccc1Cl)NN=Cc1ccco1	inactive	–
COc1ccc2nc(N3C(=O)C(O)=C(C(=O)c4ccco4)C3c3ccco3)sc2c1 (stereo unspecified)	inactive	–
COc1ccc(NC(=O)CNC(=O)Cn2ccc3ccccc3c2=O)c(OC)c1	inactive	–
O=C(Cc1ccsc1)N1CCN(S(=O)(=O)c2cc(C(F)(F)F)cc(C(F)(F)F)c2)CC1	inactive	–
O=C(COc1ccc([N+](=O)[O-])cc1Cl)Nc1ccc2[nH]c(=O)[nH]c2c1	inactive	–
c1ccc(CSCCc2ccncc2)cc1	inactive	–
CCc1ccc(NC(=O)CSc2nc3c([nH]c4ccccc43)c(=O)n2-c2cccc(OC)c2)cc1	inactive	–
NS(=O)(=O)c1ccc(CNC(=S)NC(=O)c2ccco2)cc1	inactive	–

SMILES	Potency	activity change, negative = growth inhibition
CCCc1c(C(=O)N/N=C(\C)CCc2ccc(OC)cc2)nnn1-c1nonc1N	inactive	–
CC(=O)Nc1ccc(C(=O)Nc2cc(S(=O)(=O)N3CCOCC3)ccc2N2CCOCC2)cc1	inactive	–
Cc1ccccc1OS(=O)(=O)c1cccc([N+](=O)[O-])c1	inactive	–
COCOCCn1cc(CN2CCS(=O)(=O)N(Cc3ccc(-c4ccc(OC)cc4)cc3)C(CC(C)C)C2=O)nn1 (stereo unspecified)	16.4 µM (active)	–
O=C(CSc1nnc(-c2ccncc2)n1-c1ccc(Cl)cc1)Nc1ccc(C(=O)O)cc1	inactive	–
C[C@H]1CN([C@@H](C)CO)C(=O)CCCn2cc(nn2)CO[C@@H]1CN(C)S(=O)(=O)c1ccc(-n2cccn2)cc1	inactive	–
Cn1c(SCC(=O)N2CCCC2)nnc1-c1ccc2c(c1)OCO2	inactive	–
CCCC(=O)OCC(=O)Nc1cc(Cl)ccc1[N+](=O)[O-]	inactive	–
O=c1c(O)c(Br)ccc2c(Br)c(O)c(O)c(O)c12	–	-8.83% [at 9.04 µM]
CCOc1ccc(CCNC(=O)CN(c2ccc(C)cc2)S(=O)(=O)N(C)C)cc1OCC	inactive	–
O=S1(=O)CCO[C@H]2Cc3ccccc3[C@H]2N1Cc1ccccc1	inactive	–
COc1cc(OC)cc(C(=O)Nc2nnc(SCC(=O)NCC3CCCO3)s2)c1 (stereo unspecified)	inactive	–
O=C(OCC(=O)N1CCCCCC1)c1cccc(Cl)c1Cl	inactive	–
O=C(CCCN1C(=O)c2ccccc2C1=O)Oc1ccc(Cl)cc1	inactive	–
COc1ccc(F)cc1C(=O)COC(=O)c1n[nH]c(=O)c2ccccc12	inactive	–
COc1cccc(CN(C)CC2CCCN(CCc3ccc(Cl)cc3)C2)c1OC (stereo unspecified)	16.4 µM (active)	–
CC(=O)N1c2ccc(S(=O)(=O)N3CCC(C(=O)NC4CCCCC4C)CC3)cc2CC1C (stereo unspecified)	inactive	–
O=C(COC(=O)c1ccc(F)cc1)NCC1COc2ccccc2O1 (stereo unspecified)	inactive	–
OC(CNCc1ccc2c(c1)OCO2)COc1ccccc1 (stereo unspecified)	inactive	–
O=S1(=O)C[C@@H](N2CCN(CCO)CC2)[C@H](COCc2ccccc2)N1	inactive	–
COC(=O)CN1C(=O)[C@H]2[C@@H](/C=C/c3ccccc3)N3C(=O)CN(Cc4ccccc4)C(=O)[C@@]3(Cc3ccccc3)[C@H]2C1=O	inactive	–
COc1ccc(N2C(=O)NC(NS(=O)(=O)c3ccc(Cl)cc3)(C(F)(F)F)C2=O)cc1 (stereo unspecified)	inactive	–
CCc1cc2c(=O)n(-c3ccccc3)c(SCC(=O)O)nc2s1	inactive	–
Cc1c(Cl)cnc(NC(=O)COC(=O)C2CCCC2)c1Cl	inactive	–
Cc1ccc(OCCC(=O)OCC(=O)N2c3ccccc3NC(=O)C2(C)C)cc1	inactive	–
COc1ccc(CCNC(=O)COc2ccc3c(c2)OCO3)cc1	inactive	–

SMILES	Potency	activity change, negative = growth inhibition
O=C(CCN1C(=O)c2ccccc2C1=O)NNC(=O)c1ccc(Cl)cc1Cl	inactive	–
O=C(c1ccccc1)c1cc(-c2ccccn2)c(N2CCOCC2)s1	inactive	–
COc1ccccc1N(C)S(=O)(=O)c1ccc(C(=O)NC2CCCCCC2)cc1	23.1 µM (active)	–
COC(=O)CSC1=C(C#N)C(c2ccccc2OC)C(C(=O)OC)C(=O)N1 (stereo unspecified)	inactive	–
CCOC(=O)C1(CCOC)CCN(Cc2cc3ccccc3s2)CC1	18.4 µM (active)	–
N#C/C(=C\c1ccccc1C(F)(F)F)C(=O)Nc1ccccc1F	inactive	–
CC(C)n1c(-c2ccncc2)n[nH]c1=S	inactive	–
O=C(c1ccccc1)c1ccc2nc(N3CCCCC3)c3nncn3c2c1	23.1 µM (active)	–
CCc1nc2sc(C(=O)O)c(N)c2c2c1CCCC2	inactive	–
COc1ccccc1N1CCN(C(=O)C(=O)N/N=C/c2ccccc2F)CC1	inactive	–
Cn1cccc1C(=O)OCC(=O)NCCc1ccccc1	inactive	–
COc1cccc(C(=O)Nc2c3c(nn2-c2cccc(C)c2C)CS(=O)(=O)C3)c1OC	35.5 µM (active)	–
COc1ccccc1N1CCN(CC(=O)NCCc2ccc(S(N)(=O)=O)cc2)CC1	inactive	–
Cc1cccc(-n2c(C)cc(/C=N/NC(N)=S)c2C)c1	10.3 µM (active)	–
C/C=C/C(=O)OCC(=O)Nc1ccc(F)cc1Cl	inactive	–
CSc1ncnc2c1ncn2CCCNCC1CCCCC1	inactive	–
CCOC(=O)c1ccccc1C(=O)N1CCOCCOCCOCC1	inactive	–
CCN1CCN(CC(=O)c2cc(OC)c(OC)c(OC)c2)CC1	inactive	–
Cc1cccc(CNS(=O)(=O)c2ccc(-c3cnc(C4CC4)o3)cc2)c1	16.4 µM (active)	–
COc1cccc(-c2nc3nc(C)cc(C)n3c2NC2CCCCC2)c1	18.4 µM (active)	–
CCOC(=O)C(Cc1ccccc1)NC(=O)CCC(=O)c1ccc(OC)cc1 (stereo unspecified)	inactive	–
Cc1ccc(Oc2cnn(-c3ccccc3)c(=O)c2Br)cc1	inactive	–
COc1ccc(-c2nc3c(s2)CCc2onc(-c4ccc(OC)cc4)c2-3)cc1	20.6 µM (active)	–
COc1ccc(OCC(=O)N2CCN(C(=O)COc3ccccc3)CC2)cc1	inactive	–
NS(=O)(=O)c1ccc(NC(=O)CSc2nnc3c(n2)[nH]c2ccccc23)cc1	inactive	–
NC(=O)CSc1oc(-c2cccs2)nc1S(=O)(=O)c1ccccc1	inactive	–

SMILES	Potency	activity change, negative = growth inhibition
Cc1c(C(=O)N(C)CCc2cnn(C)c2)oc2c(F)cccc12	inactive	–
COC(=O)[C@@]1(Sc2ccc(C)cc2)CC(=O)N(c2cccc(SC)c2)[C@@H]1c1ccccc1	18.4 µM (active)	–
COc1ccc(CN2CCNC(=O)C2CC(=O)N(C)Cc2ccccn2)cc1OC (stereo unspecified)	inactive	–
COc1cc(C(=O)Nc2ccc(OCc3cc(=O)n4cc(C)sc4n3)cc2)cc(OC)c1OC	inactive	–
COc1ccc(C)cc1S(=O)(=O)Nc1cc2c3c(c1)CCC(=O)N3CCC2	inactive	–
O=C(CSC1CC(=O)N(CCc2ccccc2)C1=O)Nc1ccc(Cl)cc1 (stereo unspecified)	inactive	–
CCCCc1nc2cc(C(=O)NCCc3cnn(C)c3)ccc2o1	inactive	–
Cc1cc(C)c(S(=O)(=O)NCC(c2ccc3c(c2)OCO3)N2CCOCC2)c(C)c1 (stereo unspecified)	inactive	–
O=C(Nc1ccc(C(=O)OCc2cc(=O)n3nc(C4CC4)sc3n2)cc1)c1ccc(F)cc1	inactive	–
S=C(NCCC1=CCCCC1)Nc1ccccc1	16.4 µM (active)	–
CCc1ccc(NC(=O)COC(=O)c2cccs2)cc1	inactive	–
CCOC(=O)N1CCN(Cc2nnc(-c3ccccc3Cl)o2)CC1	inactive	–
O=C(Nc1nnc(-c2ccccc2)o1)c1cccc(S(=O)(=O)N2CCOCC2)c1	13 µM (active)	–
CCn1c(COc2cccc(OC)c2)nnc1SCC(=O)N1CCOCC1	inactive	–
Cc1ccc(-c2ccc(C3=CC(=O)CC(C)(C)C3=O)cc2)cc1	0.184 µM (active)	–
Cc1csc(=O)n1CCC(=O)OCC(=O)Nc1ccc(N2CCOCC2)cc1	inactive	–
O=C(COc1coc(CN2CCN(c3ccccc3F)CC2)cc1=O)N1CCc2ccccc21	inactive	–
CC(=O)c1ccc(NC(=O)Cn2c(=O)oc3ccccc32)cc1	inactive	–
CN1C(=O)C2(OCCCO2)c2cc(Cl)ccc21	inactive	–
COC(=O)c1ccc(/C=C2/C(=O)Oc3ccccc32)cc1	inactive	–
CN(C)N=Nc1ccc2nc[nH]c2c1	inactive	–
O=C1c2ccccc2C(Nc2ccc3c(c2)OCCO3)N1Cc1ccco1 (stereo unspecified)	20.6 µM (active)	–
CCc1ccc(CNCc2c(C(=O)O)n(Cc3ccc(F)cc3Cl)c3cc(OC)ccc23)cc1	11.6 µM (active)	–
